Reference: PubChem BioAssay AID485346 (Sanford-Burnham Center for Chemical Genomics, 2010)
Out of some 330,000 compounds screened, about 10,000 (3%) were called active.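 The calls were made as follows: active = inhibition of at least 50% at 8 µM in the primary screen; inactive = the rest.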 The full list was thinned out, with actives kept by preference.

molecular target: Protein Mdm4 (Homo sapiens) + E3 ubiquitin-protein ligase Mdm2 (Homo sapiens) (UniProt O15151+Q00987); experiment: inhibitors of human Mdm2-MdmX association, primary screen, cell-based, luminescence, split luciferase, SaOS-2, uHTS (AID 485346); conditions: SaOS-2 split-luciferase Mdm2/MdmX complementation, at 8 µM, active compounds read high
Sequence (O15151 whole entry, looked up): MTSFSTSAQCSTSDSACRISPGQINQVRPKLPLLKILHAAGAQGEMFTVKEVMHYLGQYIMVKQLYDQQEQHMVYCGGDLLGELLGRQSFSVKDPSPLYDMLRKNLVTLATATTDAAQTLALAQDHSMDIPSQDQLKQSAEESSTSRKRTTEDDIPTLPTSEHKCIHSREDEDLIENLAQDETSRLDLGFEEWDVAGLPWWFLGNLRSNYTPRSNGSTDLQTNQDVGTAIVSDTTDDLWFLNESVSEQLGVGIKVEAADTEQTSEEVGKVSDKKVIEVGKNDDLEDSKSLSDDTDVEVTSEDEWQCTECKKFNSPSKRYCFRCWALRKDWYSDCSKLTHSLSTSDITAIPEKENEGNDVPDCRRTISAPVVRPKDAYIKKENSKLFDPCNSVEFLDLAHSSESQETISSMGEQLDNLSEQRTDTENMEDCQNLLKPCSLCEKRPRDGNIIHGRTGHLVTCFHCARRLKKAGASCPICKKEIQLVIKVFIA
Sequence (Q00987 whole entry, looked up): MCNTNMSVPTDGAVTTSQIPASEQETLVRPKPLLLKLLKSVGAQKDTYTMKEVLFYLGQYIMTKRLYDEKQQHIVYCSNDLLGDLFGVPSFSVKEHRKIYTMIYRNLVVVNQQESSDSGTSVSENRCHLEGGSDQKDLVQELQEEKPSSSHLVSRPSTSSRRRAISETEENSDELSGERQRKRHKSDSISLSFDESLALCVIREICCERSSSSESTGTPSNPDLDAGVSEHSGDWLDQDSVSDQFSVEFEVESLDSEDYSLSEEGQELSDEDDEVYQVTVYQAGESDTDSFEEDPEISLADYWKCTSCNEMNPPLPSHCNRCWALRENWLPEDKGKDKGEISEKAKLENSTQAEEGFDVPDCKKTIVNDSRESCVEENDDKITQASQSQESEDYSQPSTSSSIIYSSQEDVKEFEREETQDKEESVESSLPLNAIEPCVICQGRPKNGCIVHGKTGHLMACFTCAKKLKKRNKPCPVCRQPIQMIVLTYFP

Row | SMILES | inhibition
1 | COc1ccc(-c2c(-c3ccc(OC)cc3O)nc(C)nc2C(F)(F)F)cc1 | 8.07% (inactive)
2 | O=C(Nc1nonc1-c1ccc(Cl)cc1)c1ccco1 | 3.32% (inactive)
3 | Cc1ccc(N(NC(=O)C(C)(C)O)C(=O)c2ccccc2)cc1C | -3.58% (inactive)
4 | COc1cc(C(C)=O)ccc1OC(C)C(=O)Nc1ccc(S(=O)(=O)N2CCCC2)cc1 (stereo not drawn) | 9.67% (inactive)
5 | CN(C(=O)CCN1C(=O)/C(=C/c2ccccc2F)SC1=S)C1CCS(=O)(=O)C1 (stereo not drawn) | 24.9% (inactive)
6 | C/C(CC(=O)Nc1ccc(N(C)C)cc1)=N\NC(=O)c1ccccc1F | 11.6% (inactive)
7 | Cn1c(=O)n(C)c2cc(C(=O)Nc3ccc4c(c3)OCO4)ccc21 | 60.2% (active)
8 | COc1ccc(C2=NN(C(=O)c3cccnc3)C(c3ccccc3)C2)cc1 (stereo not drawn) | 19.9% (inactive)
9 | CCc1ccccc1NC(=O)c1ccc2c(c1)CCN2S(C)(=O)=O | 24.8% (inactive)
10 | CO[C@@H]1[C@@H](OC(N)=O)[C@@H](O)C(Oc2ccc3c(O)c(NC(=O)c4ccc(O)c(CC=C(C)C)c4)c(=O)oc3c2C)OC1(C)C (stereo partly drawn) | 20.1% (inactive)
11 | COc1ccc(N2CC(NS(=O)(=O)c3ccc4ccccc4c3)CC2=O)cc1 (stereo not drawn) | 4.41% (inactive)
12 | CCN=c1sc(C(=O)Nc2ccccc2)c(C)n1CC | 18.2% (inactive)
13 | COc1ccc(N(C(=O)c2snc(C(N)=O)c2N)C(C(=O)NC2CCCC2)c2ccc(C)o2)c(OC)c1 (stereo not drawn) | 8.7% (inactive)
14 | CCOc1ccc(C2c3[nH]c4ccccc4c3CCN2Cc2cn(CC)nc2C)cc1 (stereo not drawn) | 12.1% (inactive)
15 | CCc1cc2cc(OC)ccc2nc1SCC(=O)Nc1cc(OC)c(OC)cc1C(=O)O | 17% (inactive)
16 | CCCCN(CCCC)CCC(O)c1cc2c(Cl)cc(Cl)cc2c2cc(C(F)(F)F)ccc12 (stereo not drawn) | 60.8% (active)
17 | C=CCC[C@@H](Cc1ccc(F)cc1)C(=O)OC[C@@H](C)NC(=O)[C@H](CC=C)CC(=O)N(CCO)Cc1ccccc1 | 24% (inactive)
18 | Cc1nc(Nc2ccc(S(=O)(=O)N3CCCC3)cc2)c2nnn(Cc3ccccc3)c2n1 | 3.4% (inactive)
19 | C=CC1=C(C(=O)O)N2C(=O)[C@@H](NC(=O)/C(=N\OCC(=O)O)c3csc(N)n3)[C@H]2SC1 | 16% (inactive)
20 | Cc1cccc(CS(=O)(=O)c2ncc(Cl)c(C(=O)Nc3ccc(F)cc3)n2)c1 | 82.1% (active)
21 | CC(C)=CCc1c(O)c(CC=C(C)C)c2occ(-c3ccc(O)cc3)c(=O)c2c1O | 45.8% (inactive)
22 | Cc1ccc2c(cnn2C(=O)CCC(=O)NC2CCCC2)c1 | 7.95% (inactive)

Row | SMILES | inhibition
23 | COc1cc(C(=O)Nc2cc(C(F)(F)F)ccc2N2CCOCC2)ccc1O | 15.4% (inactive)
24 | C/C(=N\Nc1nc(Nc2ccccc2)nc(N2CCOCC2)n1)c1cccs1 | 46.5% (inactive)
25 | CCn1nc(C(=O)NNC(=O)C2CSC3(C)CCC(=O)N23)c2ccccc2c1=O (stereo not drawn) | 25.6% (inactive)
26 | CC(C)(C)CC(C)(C)NCC(O)COCCOc1ccc(Br)cc1 (stereo not drawn) | 65.4% (active)
27 | CC(C)Oc1ccc(S(=O)(=O)N2CCOCC2)cc1NC(=O)C1CCCC1 | -52.3% (inactive)
28 | CCN(CCCNC(=O)CSc1cc(=O)n(C)c2cc(Cl)ccc12)Cc1ccccc1 | 54.7% (active)
29 | CCCOc1ccccc1C1CC(=O)Nc2cc3c(cc21)OCO3 (stereo not drawn) | 56% (active)
30 | CCOC(=O)N1CCC(N2Cc3cccc(C(=O)Nc4c(C)cccc4CC)c3C2=O)CC1 | 12.5% (inactive)
31 | CC(C)=CCCC1(C)C=Cc2c(ccc3c2[nH]c2cc(O)c(C)cc23)O1 (stereo not drawn) | 97.9% (active)
32 | CN(C(=O)c1cc2c(=O)n3ccccc3nc2s1)C1CCCCC1 | -88.5% (inactive)
33 | COCCn1c(C)cc(C(=O)COC(=O)CNC(=O)c2ccco2)c1C | 3.33% (inactive)
34 | O=C(NCc1ccccc1Cl)C(=O)NCC1CCCN1S(=O)(=O)c1cccs1 (stereo not drawn) | 2.29% (inactive)
35 | Cn1c(=O)[nH]c(=O)c2c1nc(NCCCn1ccnc1)n2Cc1cccc(Br)c1 | 34.5% (inactive)
36 | COc1ccc(-n2c(SCC(=O)Nc3sc4c(c3C#N)CCCC4)nnc2-c2ccc(O)cc2)cc1 | 33.8% (inactive)
37 | COc1ccccc1N1CCN(C(=O)c2cc(=O)c3cc(C)ccc3o2)CC1 | 40.1% (inactive)
38 | O=C(COC(=O)/C=C/c1cn(-c2ccccc2)nc1-c1cccnc1)Nc1ccc(Cl)cc1Cl | 61.3% (active)
39 | c1ccc(-c2cc3c(NCC4COc5ccccc5O4)ncnc3s2)cc1 (stereo not drawn) | 31.6% (inactive)
40 | Cc1ccc2[nH]c(=O)c(CC(=O)O)c(-c3ccccc3)c2c1 | 22% (inactive)
41 | COc1ccc(NC(=O)/C(Cl)=C(/Cl)S(=O)Cc2ccc(C)cc2)cn1 (stereo not drawn) | 91.5% (active)
42 | COc1ccc(C(=O)Nc2ncc3c(n2)-c2ccccc2CC3)cc1 | 22.2% (inactive)
43 | CCCCCCc1ccc(O)cc1O | 26.2% (inactive)
44 | O=C(OCc1cc(=O)n2ccsc2n1)C1(c2ccc(Cl)cc2)CC1 | -13.2% (inactive)

Row | SMILES | inhibition
45 | COC(=O)CSc1nc2ccccc2c(=O)n1Cc1ccccc1 | 1.48% (inactive)
46 | Cc1ccc(S(=O)(=O)Nc2ccc3ncccc3c2)cc1 | 19.7% (inactive)
47 | O=C(Nc1ccc2c(c1)OCCO2)C1CCCC1 | 55% (active)
48 | C=CCOc1c2ccc(C(=O)N(CC)c3ccc(OC)cc3)cc2nn1C | 13.6% (inactive)
49 | Cc1ccc(-c2nc(-c3ccncc3)no2)c(C)c1 | -116% (inactive)
50 | CN(c1ccccc1)S(=O)(=O)c1ccc(C(=O)N2CCN(c3ccccc3Cl)CC2)cc1 | 28.8% (inactive)
51 | CCOC(=O)/C(=N\Nc1ccccc1[N+](=O)[O-])c1csc(Nc2ccccc2)n1 | 23.4% (inactive)
52 | COc1ccc(NS(=O)(=O)c2ccc(NC(=S)NC(=O)/C=C/c3ccc(C)cc3)cc2)nn1 | -0.635% (inactive)
53 | COc1ccc(CCN2CC(C(=O)NCCN3CCNC3=O)CCC2=O)cc1 (stereo not drawn) | 7.59% (inactive)
54 | Cc1nnc(NCCO)c2ccccc12 | -14% (inactive)
55 | CN(CC(=O)NC(=O)Nc1ccccc1F)Cc1ccccc1 | -18% (inactive)
56 | CCOC(=O)c1csc(CCNC(=O)c2oc3c(Cl)cc(C)cc3c2C)n1 | 21.7% (inactive)
57 | NC(=O)Cc1nc2scc(-c3ccc(Cl)cc3)c2c(=O)[nH]1 | -0.903% (inactive)
58 | O=C(NCc1ccccc1)C1=C[C@@H](C2CCCCC2)C[C@@H](OCc2ccc(CO)cc2)O1 | 55.5% (active)
59 | CCOC(=O)CCCNC(=O)COC(=O)c1cc(Br)c(Br)s1 | 12% (inactive)
60 | O=S(=O)(Nc1cc(Cl)ccc1N1CCOCC1)c1ccccc1Cl | 1.14% (inactive)
61 | Cc1c(NC(=O)CSc2nnnn2-c2ccc(C(=O)O)cc2)c(=O)n(-c2ccccc2)n1C | 11% (inactive)
62 | CC(C)Oc1ccc(CCC(=O)NNC(=S)NCc2ccccc2)cc1 | -12.8% (inactive)
63 | Cn1nc(-c2ccccc2)c(CO)c1Sc1ccccc1 | 8.85% (inactive)
64 | O=C(CCSCCc1ccccn1)Nc1nccs1 | -7.99% (inactive)
65 | Cc1cccc(NC(=S)NCc2ccc3[nH]c4c(c3c2)CCCC4)c1 | 63.6% (active)
66 | CCCSc1ccc([C@H]2N[C@@](Cc3ccccc3)(C(=O)OC)[C@H]3C(=O)N(C)C(=O)[C@@H]23)cc1 | 42.6% (inactive)

Row | SMILES | inhibition
67 | CC1(C)CCSC(/C=C/c2ccccc2)=N1 | 85.2% (active)
68 | C=CC[C@@H](CC(=O)N[C@H](CO)Cc1ccccc1)C(=O)N[C@@H](COC(=O)[C@@H](CC=C)Cc1ccc(F)cc1)Cc1c[nH]c2ccccc12 | 16.4% (inactive)
69 | CCC1=Nc2cc(C(=O)NCCN3CCCC3)ccc2Sc2ccc(C)cc21 | 22.7% (inactive)
70 | O=C1C(C=NCC2CCCO2)=C(O)c2ccccc21 (stereo not drawn) | -17% (inactive)
71 | Cc1c(Br)c([N+](=O)[O-])nn1CC(=O)Nc1sc2c(c1C(=O)OC(C)C)CCC(C)C2 (stereo not drawn) | 23.2% (inactive)
72 | Clc1cccc(Cl)c1OCCOCCNCc1ccccc1 | 89.2% (active)
73 | COC(=O)c1ccc(COc2ccc(/C=N/NC(=O)C(=O)Nc3ccc(OC)cc3)cc2OC)o1 | 36.6% (inactive)
74 | O=C(NC(=S)Nc1ccccc1C(=O)O)c1ccc(-c2ccc(Br)cc2)o1 | 44.1% (inactive)
75 | CCC(C)NC(=O)c1cc(Cl)ccc1OC (stereo not drawn) | 2.55% (inactive)
76 | CC(C)(C)OC(=O)C[C@H]1C/C=C\C[C@@H](CC(=O)N[C@H](CO)Cc2ccccc2)C(=O)NC[C@@H](c2ccccc2)OC1=O | 9.47% (inactive)
77 | O=C(CN1CCN(c2ccc(F)cc2)CC1)Nc1ccccc1 | 0.1% (inactive)
78 | CC1CCN(CC(=O)Nc2nccs2)CC1 | 32.3% (inactive)
79 | COC(=O)[C@@H]1C[C@@]2(O)[C@H](O)[C@H](O)[C@H](O)C[C@H]2N1Cc1ccc(C)s1 | 7.36% (inactive)
80 | CC1CN(C(=O)CCC(=O)NCc2cccnc2)c2ccccc2O1 (stereo not drawn) | -8.45% (inactive)
81 | CCCOc1ccc(C2NC(=O)NC(c3ccccc3)=C2C(C)=O)cc1OCC (stereo not drawn) | 14.8% (inactive)
82 | O=C1c2ccccc2C2=Nc3ccccc3SC(c3ccccc3F)C12 (stereo not drawn) | 65.3% (active)
83 | O=C(CN1C(=O)c2ccccc2S1(=O)=O)N1CCc2ccccc21 | 68% (active)
84 | C=CCn1c(-c2ccc(Cl)cc2)ccc(C#N)c1=O | 1.15% (inactive)
85 | O=C(Cc1ccc(-n2c(=O)[nH]c3ccccc3c2=O)cc1)N1CCN(c2cccc(Cl)c2)CC1 | -17% (inactive)
86 | COc1ccc2[nH]c3c(c2c1)CCN1C(=O)C(CC(=O)NCCc2ccccn2)C[C@H](C(=O)N2CCOCC2)[C@@]31C (stereo partly drawn) | 1.71% (inactive)
87 | CC1=C(C(=O)OCc2ccccc2)C(c2ccc(C(F)(F)F)cc2)NC(=O)N1CCCCCC(=O)O (stereo not drawn) | 4.93% (inactive)
88 | COc1cc(N=Cc2c(O)c3ccccc3oc2=O)c(OC)cc1Cl | 20.6% (inactive)
